Experimental findings from PubChem BioAssay (NCATS) are described below.

Structures are written as SMILES. Inconclusive results are not listed. Unmarked numbers belong to inactive results. The source made the active and inactive calls. The call rests on the fitted dose curve; in most records, active means well fitted curve in the direction sought with a large enough effect; inconclusive means small, poorly fitted or top-dose-only effect, or another doubt; inactive means no such curve, though single readings can be large; an effect the other way counts as inactive or inconclusive.

For experiment [1], the target named is Rap guanine nucleotide exchange factor 3 (Homo sapiens) (UniProt O95398). Briefly: Confirmatory qHTS for antagonist of cAMP-regulated guanine nucleotide exchange factor 3 (EPAC1) (AID 1645880). Further: nearly all actives have a fitted effect of over 55% in size. Further: potency means the concentration at half of the fitted maximal effect. Particulars: EPAC1 Rap1B-BODIPY-GDP exchange, fluorescence; series mostly up to 115 µM. In a few lines: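 Nucleotide exchange uses 100 nM EPAC1, 250 nM RAP1B-BODIPY-GDP and 50 uM GDP, with compounds in a concentration-titration series. After 5 min at room temperature, fluorescence (480 nm ex/540 nm em) is read every 5 min for 30 min. Data are normalized to control ATA and DMSO.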
Chain of Rap guanine nucleotide exchange factor 3 (Homo sapiens) (O95398 whole entry, looked up): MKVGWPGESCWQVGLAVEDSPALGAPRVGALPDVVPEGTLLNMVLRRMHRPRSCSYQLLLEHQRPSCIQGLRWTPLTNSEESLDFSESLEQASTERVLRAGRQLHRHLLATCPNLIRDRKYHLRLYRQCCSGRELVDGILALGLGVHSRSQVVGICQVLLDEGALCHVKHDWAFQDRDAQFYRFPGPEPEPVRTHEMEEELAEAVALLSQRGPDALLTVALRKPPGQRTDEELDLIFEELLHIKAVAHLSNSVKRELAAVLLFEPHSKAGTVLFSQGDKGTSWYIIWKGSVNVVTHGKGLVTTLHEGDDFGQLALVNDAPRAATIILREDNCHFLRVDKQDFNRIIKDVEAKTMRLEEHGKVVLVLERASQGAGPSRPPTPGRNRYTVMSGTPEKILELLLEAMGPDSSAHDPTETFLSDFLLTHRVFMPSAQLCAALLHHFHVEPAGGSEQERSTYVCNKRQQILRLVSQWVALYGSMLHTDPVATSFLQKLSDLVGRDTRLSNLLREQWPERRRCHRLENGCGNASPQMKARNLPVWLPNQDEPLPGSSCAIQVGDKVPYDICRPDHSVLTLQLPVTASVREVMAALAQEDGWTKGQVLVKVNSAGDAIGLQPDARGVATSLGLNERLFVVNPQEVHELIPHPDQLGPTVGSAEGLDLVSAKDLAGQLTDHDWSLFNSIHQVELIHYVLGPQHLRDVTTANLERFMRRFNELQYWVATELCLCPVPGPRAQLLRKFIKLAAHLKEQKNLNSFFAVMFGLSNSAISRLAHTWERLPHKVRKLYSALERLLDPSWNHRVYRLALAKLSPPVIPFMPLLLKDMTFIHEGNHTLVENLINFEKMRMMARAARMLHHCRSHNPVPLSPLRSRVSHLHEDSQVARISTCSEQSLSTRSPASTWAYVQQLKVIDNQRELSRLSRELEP
Background: In qHTS, concentration-response curves come from the screen itself.

For experiment [2] the target is unchanged. Kind of experiment: Confirmatory qHTS for agonist of cAMP-regulated guanine nucleotide exchange factor 3 (EPAC1) (AID 1645881).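 Further: EPAC1 catalysed release of BODIPY-GDP from Rap1B seen as fluorescence loss; 100% = effect of cAMP agonist control; nearly all actives have a fitted effect of over 75% in size.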 The following applies: EPAC1 Rap1B BODIPY-GDP exchange fluorescence; series mostly up to 154 µM.
For experiment [3], the target named is Rap guanine nucleotide exchange factor 4 (Homo sapiens) (UniProt Q8WZA2). Briefly: Confirmatory qHTS for agonist of cAMP-regulated guanine nucleotide exchange factor 4 (EPAC2) (AID 1645884).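 Further: nucleotide exchange releases bodipy-GDP from Rap1 and this lowers its fluorescence; on the % scale 0 is the no-effect control and ±100 the full control effect; nearly all actives have a fitted effect of over 65% in size.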 The following applies: EPAC2 GEF activity, Rap1B-BODIPY-GDP fluorescence; series mostly up to 154 µM.
Chain of Rap guanine nucleotide exchange factor 4 (Homo sapiens) (Q8WZA2 whole entry, looked up): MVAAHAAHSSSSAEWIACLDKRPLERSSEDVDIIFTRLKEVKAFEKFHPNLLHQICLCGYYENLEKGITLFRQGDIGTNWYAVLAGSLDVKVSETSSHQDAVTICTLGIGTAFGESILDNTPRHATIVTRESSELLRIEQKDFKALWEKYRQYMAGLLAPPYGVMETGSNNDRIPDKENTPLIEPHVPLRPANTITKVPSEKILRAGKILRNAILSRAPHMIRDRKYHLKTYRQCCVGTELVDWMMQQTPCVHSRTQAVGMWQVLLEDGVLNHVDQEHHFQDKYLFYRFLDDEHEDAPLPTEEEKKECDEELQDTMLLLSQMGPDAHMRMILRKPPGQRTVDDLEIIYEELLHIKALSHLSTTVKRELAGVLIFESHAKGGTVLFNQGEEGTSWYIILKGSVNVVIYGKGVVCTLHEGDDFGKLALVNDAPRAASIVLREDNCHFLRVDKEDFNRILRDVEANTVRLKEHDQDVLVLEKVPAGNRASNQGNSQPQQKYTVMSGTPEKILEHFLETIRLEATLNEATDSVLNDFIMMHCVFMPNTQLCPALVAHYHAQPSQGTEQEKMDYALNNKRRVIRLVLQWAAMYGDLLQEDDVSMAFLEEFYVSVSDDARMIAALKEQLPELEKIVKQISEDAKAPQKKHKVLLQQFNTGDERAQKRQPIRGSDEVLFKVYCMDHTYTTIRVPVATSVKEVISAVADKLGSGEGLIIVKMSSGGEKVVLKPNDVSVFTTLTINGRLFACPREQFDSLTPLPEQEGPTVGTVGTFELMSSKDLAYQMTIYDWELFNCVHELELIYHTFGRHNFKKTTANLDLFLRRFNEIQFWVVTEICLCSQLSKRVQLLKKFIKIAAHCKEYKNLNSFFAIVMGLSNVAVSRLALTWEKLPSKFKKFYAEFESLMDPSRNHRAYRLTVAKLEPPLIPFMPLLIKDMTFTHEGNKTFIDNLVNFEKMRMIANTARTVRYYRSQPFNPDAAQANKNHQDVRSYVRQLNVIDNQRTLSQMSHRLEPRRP
The target is the same in experiment [4]. Briefly: Confirmatory qHTS for antagonist of cAMP-regulated guanine nucleotide exchange factor 4 (EPAC2) (AID 1645885). Further: nearly all actives have a fitted effect of over 25% in size. Further: potency means the concentration at half of the fitted maximal effect. On activity change, negative = inhibition: on the % scale 0 is the no-effect control and ±100 the full control effect. The following applies: EPAC2 Rap1B-BODIPY-GDP exchange fluorescence, biochemical; series mostly up to 12.7 µM.
Experiment [5] concerns the target Rap guanine nucleotide exchange factor 3 (Homo sapiens) (UniProt O95398). Kind of experiment: Counterscreen qHTS for antagonist of cAMP-regulated guanine nucleotide exchange factor 3 (EPAC1) (AID 1645888).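 Further: fluorescence loss as bound BODIPY-GDP is released from Rap1B; % of control where 0% means no effect.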 The following applies: Rap1B-BODIPY-GDP nucleotide exchange, fluorescence; series mostly up to 154 µM. An outline of the steps: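 Rap1B–BODIPY-GDP (250 nM) with 50 uM GDP; compounds pin-transferred to 9.74 nM–152 uM final (activator) or from 7.32 nM upwards (inhibitor). Fluorescence Ex/Em 480/540 nm read at 5 and 30 min, then after adding cAMP or buffer, at room temperature.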

In the case of `CC(C)N1CCc2c(sc(NC(=O)c3ccc(S(=O)(=O)N4CCCCC4C)cc3)c2C(N)=O)C1` (stereo not given), the Potency in experiment [1] was 89.1 µM (active). In addition, the Potency entry in experiment [2] and in experiment [4] was “inactive” each time. Also, the activation in experiment [3] is 4.64% [at 17.1 µM, percent relative to cAMP agonist control]. For the same molecule, the activity change, negative = inhibition in experiment [5] is 3.44% [at 30.8 µM].
Regarding `Cc1ccc(Cl)c2c1N[C@@H](c1ccc(C(=O)O)cc1)[C@H]1CC=C[C@@H]21`, the Potency in experiment [1] was 84.9 µM (active). For the same molecule, the Potency entry in experiment [2], in experiment [3], in experiment [4] and in experiment [5] was “inactive” each time.
As to `COc1cc(S(=O)(=O)Nc2ccccc2C)ccc1Cl`, the Potency result in experiment [1], in experiment [2], in experiment [3], in experiment [4] and in experiment [5] was “inactive” in each case.
As to `CC(C)c1nc(SCC(=O)N2CCCc3ccccc32)c2c(=O)n(C)c(=O)n(C)c2n1`, the Potency entry in experiment [1], in experiment [2], in experiment [3], in experiment [4] and in experiment [5] was “inactive” in each case.
`COc1cc(/C=N/NC(=O)c2ccccn2)ccc1OC(=O)c1ccc(Br)cc1`: the Potency entry in experiment [1], in experiment [2], in experiment [3], in experiment [4] and in experiment [5] was “inactive” each time.
On to `O=C1C=C(Nc2cccnc2)c2ccccc2C1=O`, for which, in experiment [1], the Potency is 67.5 µM (active). For the same molecule, the Potency entry in experiment [2], in experiment [3] and in experiment [5] was “inactive” in each case. In addition, in experiment [4], the outcome was “inactive [at 12.7 µM]”.
For `Cc1ccc(-c2cc(C(=O)Nc3ccc4c(c3)OCCO4)c3ccccc3n2)cc1`, the Potency entry in experiment [1], in experiment [2] and in experiment [4] was “inactive” in each case. Also, the activation in experiment [3] is 9.86% [at 17.1 µM, percent relative to cAMP agonist control]. The activity change, negative = inhibition in experiment [5] is 3.98% [at 30.8 µM].
As for `CCC(=Cc1ccccc1OC)c1ccncc1`, the Potency result in experiment [1], in experiment [2], in experiment [3], in experiment [4] and in experiment [5] was “inactive” each time.
Take `OC(c1ccc(Cl)c(Cl)c1)c1ncc(-c2ccc(Cl)cc2)[nH]1` (stereo not given): the Potency result in experiment [1], in experiment [2] and in experiment [4] was “inactive” throughout. The activation in experiment [3] is -3.18% [at 17.1 µM, percent relative to cAMP agonist control]. In addition, in experiment [5], the activity change, negative = inhibition was -2.17% [at 30.8 µM].
In the case of `COC(=O)c1c(SC)nc2ccccc2c1OCc1ccc(Br)cc1`, the Potency entry in experiment [1], in experiment [2], in experiment [3], in experiment [4] and in experiment [5] was “inactive” in each case.
Turning to `CCCCOc1ccccc1NC(=O)Cn1c(-c2cncs2)nc2ccccc21`, the Potency result in experiment [1], in experiment [2], in experiment [3], in experiment [4] and in experiment [5] was “inactive” each time.
With `Cc1cc(NC(=O)CSc2sc3c(O)cc(=O)[nH]c3c2C#N)ccc1Br`, the Potency in experiment [1] was 42.6 µM (active). The Potency entry in experiment [2], in experiment [3], in experiment [4] and in experiment [5] was “inactive” throughout.
As to `NS(=O)(=O)c1ccc(Nc2nc3ccccc3nc2NS(=O)(=O)c2cccc([N+](=O)[O-])c2)cc1`, the Potency in experiment [1] is 75.7 µM (active). The Potency result in experiment [2], in experiment [3], in experiment [4] and in experiment [5] was “inactive” each time.
As to `CSc1nnc(-c2ccccc2)c(-c2ccccc2)n1`, the Potency entry in experiment [1], in experiment [2], in experiment [3] and in experiment [5] was “inactive” in each case. The Potency in experiment [4] is 19 µM (active).
For the molecule `CCOc1cc(CNc2ccc(O)cc2)cc(Br)c1OCc1ccccc1`, the Potency in experiment [1] is 75.7 µM (active). In addition, the Potency result in experiment [2], in experiment [3] and in experiment [5] was “inactive” in each case. Also, the outcome in experiment [4] is “inactive [at 12.7 µM]”.
`C=CCN(c1ccccc1)S(=O)(=O)c1cccc(C(=O)N2CC(C)CC(C)C2)c1` (stereo not given): the Potency result in experiment [1], in experiment [2], in experiment [3], in experiment [4] and in experiment [5] was “inactive” throughout.
Regarding `CSc1nc2c(c(C(F)(F)F)n1)CC(C)CC2` (stereo not given), the Potency result in experiment [1], in experiment [2], in experiment [3], in experiment [4] and in experiment [5] was “inactive” throughout.
As to `CCOC(=O)c1cccc(NC(=O)N2CCC(CN3CCCCCC3)CC2)c1`, the Potency entry in experiment [1], in experiment [2], in experiment [3] and in experiment [5] was “inactive” in each case. Further, the outcome in experiment [4] is “inactive [at 12.7 µM]”.
`O=C(COC(=O)CNC(=O)c1ccc(Cl)cc1Cl)NCc1ccco1`: the Potency result in experiment [1], in experiment [2] and in experiment [4] was “inactive” in each case. Also, the activation in experiment [3] is 5.36% [at 17.1 µM, percent relative to cAMP agonist control]. Besides, the activity change, negative = inhibition in experiment [5] is 9.24% [at 30.8 µM].
Turning to `Nc1nc2c(ncn2[C@@H]2O[C@H](CNCc3ccccc3)[C@@H](O)[C@H]2O)c(=O)[nH]1`, the Potency result in experiment [1], in experiment [2], in experiment [3], in experiment [4] and in experiment [5] was “inactive” each time.
As to `O=C(O)c1ccccc1NS(=O)(=O)c1ccc(NN=Cc2ccc(F)cc2)c([N+](=O)[O-])c1`, the Potency in experiment [1] was 26.9 µM (active). Besides, the Potency entry in experiment [2], in experiment [3], in experiment [4] and in experiment [5] was “inactive” in each case.
Turning to `O=C(/C=C/c1ccco1)NC(=S)Nc1cccc([N+](=O)[O-])c1`, in experiment [1], the Potency was 20 µM (active). The Potency result in experiment [2] and in experiment [4] was “inactive” in each case. Moreover, the activation in experiment [3] was 7.76% [at 17.1 µM, percent relative to cAMP agonist control]. Besides, the activity change, negative = inhibition in experiment [5] was -9.95% [at 30.8 µM].
